Screening results from PubChem.
CYP2C9 act – human CYP2C9 activators, primary screen, biochemical, luminescence; Cytochrome P450 2C9 (Homo sapiens), P11712; recombinant CYP2C9, luciferin-H conversion; stronger effect = higher value; factor 1 = untreated enzyme, 0 = blocked; activation factor at 5 µM; actives 1.4% (n = 96,000); AID 1024, 2008;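 active = activation factor of 2 or more for CYP2C9 at a 5 µM dose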
Target sequence (P11712 whole entry, looked up): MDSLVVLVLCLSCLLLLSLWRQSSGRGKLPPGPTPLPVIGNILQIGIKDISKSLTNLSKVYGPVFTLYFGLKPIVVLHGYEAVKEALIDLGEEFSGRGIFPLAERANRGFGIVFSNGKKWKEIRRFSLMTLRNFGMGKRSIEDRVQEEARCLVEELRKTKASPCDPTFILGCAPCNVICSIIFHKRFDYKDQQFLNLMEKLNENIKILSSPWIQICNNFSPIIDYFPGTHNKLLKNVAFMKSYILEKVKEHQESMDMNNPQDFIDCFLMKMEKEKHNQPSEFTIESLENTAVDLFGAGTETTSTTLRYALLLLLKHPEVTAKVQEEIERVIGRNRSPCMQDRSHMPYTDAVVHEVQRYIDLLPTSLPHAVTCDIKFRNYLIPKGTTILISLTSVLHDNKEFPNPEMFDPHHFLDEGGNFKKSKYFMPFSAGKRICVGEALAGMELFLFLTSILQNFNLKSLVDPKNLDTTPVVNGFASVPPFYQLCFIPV
CYP2C9 inh – blockers of cytochrome P450 2C9 activity – biochemical, luminescence, ADME assay, primary screen. P11712. CYP2C9 Supersomes, luciferin-H conversion. inhibition, % at 5 µM. actives 20% (n = 96,000);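 active = blocking of liver enzyme CYP2C9 beyond about 50% at 5 µM, limit read from the data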
PLK1 inh – human PLK1 kinase inhibitors, primary screen, biochemical, TR-FRET. recombinant PLK1 kinase, TR-FRET peptide phosphorylation. inhibition, % at 10 µM. AID 619, 2007. Serine/threonine-protein kinase PLK1 (Homo sapiens), P53350. actives 0.53% (n = 97,000);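 active = inhibition of 50% or more in the single-concentration screen; inactive = inhibition below 50%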
CYP2C19 activ – human CYP2C19 activators, primary screen, biochemical, luminescence. 96,000 tested, under 10 active. recombinant CYP2C19, luciferin-H EGE luminescence; stronger effect = higher value; 0 = fully inhibited enzyme, 1 = untreated enzyme. AID 1025, 2008. activation factor at 5 µM;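 active = activation factor of at least 2 at 5 µM in the primary screen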
Plk1 PBD FP – Plk1 polo box domain binding inhibitors, primary screen, biochemical, fluorescence polarization; Serine/threonine-protein kinase PLK1 (Homo sapiens), P53350; Plk1 PBD phosphopeptide binding; inhibition, %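 (tested at about 20 µM)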; actives 0.13% (n = 97,000); AID 693, 2007; in the data active = inhibition above about 34%, passing the limit was not always enough
CYP2C19 inhib – blockers of cytochrome P450 2C19 activity – biochemical, luminescence, ADME assay, primary screen; inhibition, % at 5 µM; P33261; CYP2C19 Supersomes, luciferin-H EGE luminescence, 30 min; actives 21% (n = 96,000); AID 778, 2007;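 active = CYP2C19 inhibition above a set limit at 5 µM in the primary screen, cut at about 50% in these data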
Numbers stand for hits; i = inactive; nt = not tested or not shown. In the library only some 28% were active in any assay of this set; here they are far more common.

SMILES | CYP2C9 act | CYP2C9 inh | PLK1 inh | CYP2C19 activ | Plk1 PBD FP | CYP2C19 inhib
N#C/C(=C/c1ccc(N2CCOCC2)c([N+](=O)[O-])c1)C(N)=O | i | i | i | i | i | i
O=C(CN(c1ccc(F)cc1)S(=O)(=O)c1ccc2c(c1)OCCO2)NCc1cccnc1 | i | 84 | i | i | i | 94
CC(C)CNS(=O)(=O)c1ccc(CCC(=O)Nc2ccc3c(c2)OCO3)cc1 | i | i | i | i | i | i
Cc1cc(NC(=O)CCC(=O)N(Cc2ccco2)C2(C(=O)NC3CCCCC3)CCN(C)CC2)no1 | i | i | i | i | i | 74.1
Cc1c(Cl)ccc2c1NC(=O)[C@]21N[C@@H](Cc2ccccc2)[C@H]2C(=O)N(c3ccc(F)cc3)C(=O)[C@H]21 | i | i | i | i | i | i
CSc1nc(-c2ccco2)cc(-c2ccccc2)c1C#N | i | 66 | i | i | i | i
O=C(CN(Cc1cccs1)C(=O)CCC(=O)Nc1nccs1)NCc1ccccc1 | i | 64 | i | i | i | 78
O=c1c(F)cn(C2CCCO2)c(=O)n1Cc1c(Cl)cccc1Cl (centres undefined) | i | i | i | i | i | 66
CCN(CC)C(=O)Cn1nc(C)c2ccccc2c1=O | i | i | i | i | i | i
CCn1c(CNC(=O)c2cccc(C)c2)nc2ccccc21 | i | i | i | i | i | i
Cc1ccc(NC(=O)CCSc2nnc(-c3ccco3)o2)cc1 | i | i | i | i | i | i
O=C(CSc1nc(C2CCCCC2)n(-c2ccccc2)n1)NCCN1C(=O)CSC1=O | i | 97.7 | i | i | i | 95.3
COc1cc2cc(CN(Cc3nnnn3Cc3ccccc3)CC3CCCO3)c(=O)[nH]c2cc1OC (centres undefined) | i | 68.1 | i | i | i | 98.0
COc1ccc(C(c2nnnn2CCc2ccccc2)N2CCN(C3CCCC3)CC2)cc1 (centres undefined) | i | i | i | i | i | i
CCOC(=O)c1cc2sc(C)cc2n1CC(=O)N1CCOCC1 | i | i | i | i | i | 65
Cc1ccc(C(=O)C2=C(O)C(=O)N(CCN3CCOCC3)C2c2ccccn2)o1 (centres undefined) | i | i | i | i | i | i
CCN(c1cccc(C)c1)S(=O)(=O)c1ccc2c(c1)CCN2C(C)=O | i | i | i | i | i | i
O=C(Nc1nccs1)c1csc2c1CCCC2 | nt | nt | i | nt | i | nt
COC(=O)c1sccc1OC(C)C(C)=O (centres undefined) | i | i | i | i | i | i
CC(CN1CCOCC1)(NS(=O)(=O)c1ccccc1)c1ccccc1 (centres undefined) | i | 59.8 | i | i | i | 92.0
CCOC(=O)Cc1csc(Nc2c(C)n(C)n(-c3ccccc3)c2=O)n1 | i | i | i | i | i | i
COc1ccc(-c2nnn(Cc3nn[nH]n3)n2)cc1OC | i | 58 | i | i | i | i
COc1ccc(-c2csc(NC(=O)c3ccco3)n2)cc1 | nt | nt | i | nt | i | nt
CCOC(=O)CSC1=C(C#N)C(c2ccc(C)s2)CC(=O)N1 (centres undefined) | i | 96 | i | i | i | 72
COCCn1nnnc1C(c1ccc2ncccc2c1)N1CCc2ccccc21 (centres undefined) | i | 80.4 | i | i | i | 93.5
SMILES | CYP2C9 act | CYP2C9 inh | PLK1 inh | CYP2C19 activ | Plk1 PBD FP | CYP2C19 inhib
Cn1c(=O)c2c(n(C)c1=O)=NC1(CCCCC1)ON=2 | i | i | i | i | i | i
Cc1ccc(C(=O)OCc2ccc3c(c2)OCO3)cc1S(=O)(=O)N1CCCCC1 | i | 95.4 | i | i | i | 78.7
Cc1cccc(/N=C/c2c(O)c3ccccc3oc2=O)n1 | i | i | nt | i | nt | i
CCOC(=O)c1ccc(NC(=O)C(C)NS(=O)(=O)c2ccc(OC)cc2)cc1 (centres undefined) | i | i | i | i | i | 50
COc1ccccc1-n1nnnc1SCc1cc2c(cc1Br)OCO2 | i | 55 | i | i | i | i
O=C(CSc1nnc(C2COc3ccccc3O2)o1)NC1CCCCC1 (centres undefined) | i | 58.3 | nt | i | nt | 50.4
N#Cc1ccccc1OCC(=O)OCC(=O)c1ccc2c(c1)NC(=O)CO2 | i | 59 | i | i | i | 67
COCCn1cc(C(=S)N2CCOCC2)c2ccccc21 | i | i | i | i | i | i
Oc1ccc(N2CCN(C(c3cccnc3)c3nnnn3Cc3ccccc3)CC2)cc1 (centres undefined) | i | 57 | i | i | i | 52
Cc1ccc(C)c(OCC(=O)Nn2c(C)nc3ccccc3c2=O)c1 | i | 78 | i | i | i | i
Cn1c(CCCNC(=O)c2cccs2)nc2ccccc21 | i | i | i | i | i | i
O=C(Cn1cc(C(=O)c2ccco2)c2ccccc21)NC1CCCC1 | i | i | i | i | i | i
Cc1cc2c3c(c1)C(C)(c1ccccc1)CC(C)(C)N3C(=O)C21C(C#N)=C(N)OC2=C1C(=O)CC(C)(C)C2 (centres undefined) | i | 59 | i | i | i | i
COC(=O)c1[nH]cnc1C(=O)c1ccccc1 | i | i | i | i | i | i
CCc1cc2c(N3CCN(c4ccccc4)CC3)ncnc2s1 | i | 56 | i | i | i | i
O=C(CNC(=O)c1ccc(Oc2ccccc2)cc1)OC1CCCCC1=O (centres undefined) | i | i | i | i | i | i
CCN(CC)S(=O)(=O)c1cccc(-c2nnc(SCCCC(=O)c3ccc(F)cc3)o2)c1 | i | 87 | i | i | i | 95
CCOC(=O)c1c(NC(=O)Cn2nc([N+](=O)[O-])c(Br)c2C)sc2c1CCC(C)C2 (centres undefined) | i | i | i | i | i | i
Nc1nc(N)nc(-c2ccccc2O)n1 | i | i | i | i | i | i
O=C(NCc1ccccc1)N1CCN(c2ccccc2F)CC1 | i | i | i | i | i | 62
CCOc1ccc(OCc2cccc(C(=O)O)c2)cc1 | i | 99 | nt | i | nt | 100
O=C(Nc1ccc(Cl)cc1)c1cccnc1N1CCCCC1 | i | 78 | i | i | i | 79
COc1cccc(-c2nc(CS(=O)(=O)CC(=O)Nc3cccc(C)c3C)c(C)o2)c1 | i | i | nt | i | nt | i
CCC(=O)c1ccc(OCC(O)CN2CCN(c3ccc(F)cc3)CC2)cc1 (centres undefined) | i | i | i | i | i | i
NC(=O)c1ccc(-n2nnnc2SCc2ccccc2)cc1 | i | i | i | i | i | 87
CCOC(=O)C(CC)/C(C)=N/NC(=O)c1ccc([N+](=O)[O-])cc1 (centres undefined) | i | i | i | i | i | i
c1ccc(CSc2n[nH]c(-c3ccco3)n2)cc1 | i | i | i | i | i | 61
Cc1cc(C)cc(SCc2noc(C(=O)NC(C)C)c2C(=O)O)c1 | i | 70 | i | i | i | i
